Measured values from PubChem BioAssay (Tox21).
A number with no mark means an inactive call. Results filed as inconclusive are left out. A call without a number means that no potency is given here. Active and inactive are the calls of the source. Unless noted, calls come from the whole dose curve; as a rule, active = well fitted curve in the direction sought with a large enough effect in the repeat runs; inconclusive = weak or mixed curves; inactive = no such curve, though single readings can be large; an effect the other way counts as inactive or inconclusive.

Assays:
[1] = qHTS assay to identify small molecule agonists or antagonists of the thyroid stimulating hormone receptor (TSHR) signaling pathway - wild type cell line counter screen (AID 1259384; calls by dose curve)
How it was run: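 Counter screen in untransfected Hek293: compounds (15-point titration, triplicate) plus phosphodiesterase inhibitor Ro20-1724 added after 18 h plating; 30 min RT. Intracellular cAMP via competitive d2/cryptate immunoassay, 1 h incubation.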

[2] = target: Thyrotropin receptor (Homo sapiens) (UniProt P16473); assay: qHTS assay to identify small molecule antagonists of the thyroid stimulating hormone receptor (TSHR) signaling pathway (AID 1259385; calls by dose curve; note: nearly all actives have a fitted effect of over 20% in size)
Thyrotropin receptor (Homo sapiens), sequence (P16473 whole entry, looked up): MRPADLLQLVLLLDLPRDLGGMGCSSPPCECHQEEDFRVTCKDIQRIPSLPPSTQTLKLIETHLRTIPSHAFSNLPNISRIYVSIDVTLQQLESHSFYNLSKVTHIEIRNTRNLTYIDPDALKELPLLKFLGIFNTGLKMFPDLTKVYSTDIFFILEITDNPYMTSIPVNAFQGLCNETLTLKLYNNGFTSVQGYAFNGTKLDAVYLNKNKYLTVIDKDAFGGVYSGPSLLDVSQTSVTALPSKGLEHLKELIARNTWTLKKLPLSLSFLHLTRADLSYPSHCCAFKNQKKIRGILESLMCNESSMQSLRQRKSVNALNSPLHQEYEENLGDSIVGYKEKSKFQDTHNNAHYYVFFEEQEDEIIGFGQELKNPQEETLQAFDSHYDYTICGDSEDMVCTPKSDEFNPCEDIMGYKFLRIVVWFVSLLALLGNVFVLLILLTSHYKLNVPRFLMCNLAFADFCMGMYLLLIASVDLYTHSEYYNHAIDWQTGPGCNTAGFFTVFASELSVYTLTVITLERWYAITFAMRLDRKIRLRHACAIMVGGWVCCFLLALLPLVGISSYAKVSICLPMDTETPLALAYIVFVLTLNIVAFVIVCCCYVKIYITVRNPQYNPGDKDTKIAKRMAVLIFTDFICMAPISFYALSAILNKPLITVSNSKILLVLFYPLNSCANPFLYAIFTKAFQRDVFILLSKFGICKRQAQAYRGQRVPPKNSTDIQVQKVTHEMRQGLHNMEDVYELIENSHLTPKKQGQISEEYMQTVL
How it was run: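 Antagonist mode: compound-treated TSHR-expressing HEK293 cells were stimulated with 1.5 ng/mL TSH (final) in presence of Ro20-1724 for 30 min at RT. HTRF cAMP detection after 1 h; each compound tested at 15 concentrations, triplicate.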

[3] = qHTS assay to identify small molecule agonists of the estrogen receptor alpha (ER-alpha) signaling pathway in the presence of an antagonist - cell viability counter screen (AID 1259386);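 note: series mostly up to about 92 µM; cells exposed to compounds for 22 h at 37 °C before the viability read; nearly all actives have a fitted effect of over 30% in size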
How it was run: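 Read-out: CellTiter-Fluor fluorescence after 1hr reagent incubation, measured in the same wells as the luciferase readout. VM7Luc4E2 cells were exposed to 15 compound concentrations with 10.0nM ICI-182,780 for 22hr at 37C.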

[4] = target: Progesterone receptor (Homo sapiens) (UniProt P06401); assay: qHTS assay to identify small molecule agonists of the progesterone receptor (PR) signaling pathway (AID 1346784; calls by dose curve; note: nearly all actives have a fitted effect of over 30% in size)
Progesterone receptor (Homo sapiens), sequence (P06401 whole entry, looked up): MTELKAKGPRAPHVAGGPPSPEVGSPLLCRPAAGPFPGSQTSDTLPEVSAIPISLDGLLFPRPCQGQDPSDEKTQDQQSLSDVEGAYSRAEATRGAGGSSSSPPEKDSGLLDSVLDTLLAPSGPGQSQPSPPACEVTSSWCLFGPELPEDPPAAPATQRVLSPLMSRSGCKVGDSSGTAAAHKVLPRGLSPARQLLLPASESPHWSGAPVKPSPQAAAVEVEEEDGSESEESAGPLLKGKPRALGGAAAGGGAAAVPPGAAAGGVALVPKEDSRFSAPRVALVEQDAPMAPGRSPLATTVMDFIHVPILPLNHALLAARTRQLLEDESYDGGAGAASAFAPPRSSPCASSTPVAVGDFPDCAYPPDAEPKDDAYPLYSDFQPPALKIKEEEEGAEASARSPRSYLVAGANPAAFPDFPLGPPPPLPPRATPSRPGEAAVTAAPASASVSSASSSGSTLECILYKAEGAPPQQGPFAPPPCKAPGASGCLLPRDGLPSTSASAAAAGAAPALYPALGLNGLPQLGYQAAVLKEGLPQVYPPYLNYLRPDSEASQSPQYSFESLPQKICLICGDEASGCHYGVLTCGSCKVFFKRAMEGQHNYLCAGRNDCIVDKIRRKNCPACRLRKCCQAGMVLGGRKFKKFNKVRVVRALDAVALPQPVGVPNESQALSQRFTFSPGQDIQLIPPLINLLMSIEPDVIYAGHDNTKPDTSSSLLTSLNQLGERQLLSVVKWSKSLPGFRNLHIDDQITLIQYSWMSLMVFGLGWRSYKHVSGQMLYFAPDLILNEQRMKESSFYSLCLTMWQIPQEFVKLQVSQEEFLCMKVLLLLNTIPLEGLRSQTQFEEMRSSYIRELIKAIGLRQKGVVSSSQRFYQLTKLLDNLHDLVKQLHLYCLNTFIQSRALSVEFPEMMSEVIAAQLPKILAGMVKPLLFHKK
How it was run: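 Cells (PR-UAS-bla HEK 293T, GripTite) were plated in assay medium containing 2% charcoal-stripped FBS and incubated 6 hr. Test compounds in DMSO were added for 16 hr at 37C. FRET substrate was then loaded for 2 hr at room temperature before fluorescence reading.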

[5] = target: Progesterone receptor (Homo sapiens) (UniProt P06401); assay: qHTS assay to identify small molecule antagonists of the progesterone receptor (PR) signaling pathway (AID 1346795; active = well fitted inhibition curve with a large enough effect in the signal ratio in the repeat runs, not every such curve was filed as active; the % refers to the signal ratio)
How it was run: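 Antagonist mode: compounds tested against 1 nM (final) promegestone stimulation in HEK293T cells expressing PR-UAS-bla reporter, 16 hr at 37C, 5% CO2; beta-lactamase activity detected via B/G FRET substrate after 2 hr at room temperature.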

[6] = qHTS assay to identify small molecule antagonists of the progesterone receptor (PR) signaling pathway - cell viability counter screen (AID 1346798); note: series mostly up to about 92 µM; nearly all actives have a fitted effect of over 50% in size
How it was run: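 Counter screen for cytotoxicity: viability of PR-UAS-bla HEK293T cells was measured with CellTiter-Glo luminescence following 16 hr compound exposure in the presence of R5020.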

[7] = qHTS assay to identify small molecule agonists of the progesterone receptor (PR) signaling pathway - cell viability counter screen (AID 1346799; calls by dose curve; note: nearly all actives have a fitted effect of over 45% in size)
How it was run: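 Cells (PR-UAS-bla HEK293T) are plated at 3,000/well in 2% charcoal-stripped FBS medium, rested 6 hr, dosed and incubated 16 hr at 37C. CellTiter-Glo is then added and luminescence measured after 30 min at room temperature.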

[8] = qHTS assay to identify small molecule agonists of the TGF-beta/Smad signaling pathway - cell viability counter screen (AID 1346829); note: top concentration of the series differs between compounds; nearly all actives have a fitted effect of over 45% in size
How it was run: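 Cytotoxicity counter screen: CellTiter-Glo luminescence (30 min, room temperature) measured in the SBE-bla HEK 293T reporter wells after 5 hr compound treatment at 37 C and the 2 hr substrate step.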

[9] = qHTS assay to identify small molecule agonists of the TGF-beta/Smad signaling pathway (AID 1346859; active = well fitted activation curve with a large enough effect in the signal ratio in the repeat runs, not every such curve was filed as active; the % refers to the signal ratio; note: series mostly up to about 77 µM)
How it was run: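 Reporter line: HEK 293T with stably integrated SBE-controlled beta-lactamase. Compound exposure lasts 5 hr at 37 C and 5% CO2; substrate loading follows for 2 hr at room temperature, with emission read at 460 and 530 nm.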

[10] = target: Thyrotropin-releasing hormone receptor (Homo sapiens) (UniProt P34981); assay: qHTS assay to identify small molecule antagonists of the thyrotropin-releasing hormone receptor (TRHR) signaling pathway (AID 1346877; active = well fitted inhibition curve with a large enough effect in the repeat runs, not every such curve was filed as active; note: series mostly up to about 51 µM)
Thyrotropin-releasing hormone receptor (Homo sapiens), sequence (P34981 whole entry, looked up): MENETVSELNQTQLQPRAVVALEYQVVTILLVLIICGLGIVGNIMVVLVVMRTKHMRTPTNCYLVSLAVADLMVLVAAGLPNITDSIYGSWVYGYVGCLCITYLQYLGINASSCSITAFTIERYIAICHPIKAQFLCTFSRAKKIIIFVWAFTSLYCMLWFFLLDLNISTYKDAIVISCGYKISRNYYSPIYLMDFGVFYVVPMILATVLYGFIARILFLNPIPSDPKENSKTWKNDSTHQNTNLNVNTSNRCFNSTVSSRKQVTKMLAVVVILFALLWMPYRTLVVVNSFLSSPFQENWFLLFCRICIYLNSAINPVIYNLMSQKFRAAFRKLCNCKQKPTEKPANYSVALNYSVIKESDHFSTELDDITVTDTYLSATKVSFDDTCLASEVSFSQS
How it was run: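 HEK293/TRHR cells, 18 h, 37 °C; Ca2+ dye 2 h; cpd 5 min RT; TRH 1 nM final; fluorescence read 3 min, 1 s intervals; 15 concs, triplicate.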

[11] = target: Thyrotropin-releasing hormone receptor (Homo sapiens) (UniProt P34981); assay: qHTS assay to identify small molecule agonists of the thyrotropin-releasing hormone receptor (TRHR) signaling pathway (AID 1346891; calls by dose curve;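 note: HEK293 cells expressing TRHR with calcium dye readout; series mostly up to about 58 µM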)
How it was run: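 Cells: TRHR-Hek293, seeded and incubated 18 h. Dye loading: 2 h at 37 °C. Compound added from DMSO stock by pin tool. Read-out: kinetic calcium fluorescence over 3 min.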

[12] = Human pregnane X receptor (PXR) small molecule agonists, qHTS cell viability counter screen (AID 1346977); note: nearly all actives have a fitted effect of over 50% in size
How it was run: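 Cytotoxicity counter screen run in the same wells as the PXR luciferase assay, using PXR-Luc HepG2 cells in charcoal-stripped serum medium. Viability: CellTiter-Fluor fluorescence after 24hr compound treatment.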

[13] = Caspase-3/7 induction in HepG2 cells by small molecules, qHTS assay (AID 1346978); note: nearly all actives have a fitted effect of over 15% in size
How it was run: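 Caspase-3/7 induction was measured by Caspase-Glo 3/7 luminescence (30 min, room temperature) after a 17 hr compound exposure of wild-type HepG2 cells seeded at 2,000 per well and pre-incubated 5 hr.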

[14] = Caspase-3/7 induction in CHO-K1 cells by small molecules, qHTS cell viability counter screen (AID 1346979); note: nearly all actives have a fitted effect of over 35% in size
How it was run: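 Cytotoxicity counter screen run in parallel with the caspase-3/7 assay: CHO-K1 cells, 16hr compound treatment at 37C, then CellTiter-Fluor for 1hr before fluorescence reading.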

[15] = Caspase-3/7 induction in CHO-K1 cells by small molecules, qHTS assay (AID 1346980); note: nearly all actives have a fitted effect of over 15% in size
How it was run: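 Luminescent Caspase-Glo 3/7 read (30min, room temperature) quantified apoptosis induction. Cells were wild-type CHO-K1, treated with compound for 17hr at 37 C and 5% CO2.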

[16] = Caspase-3/7 induction in HepG2 cells by small molecules, qHTS cell viability counter screen (AID 1346981); note: series mostly up to about 92 µM; nearly all actives have a fitted effect of over 30% in size
How it was run: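 Fluorescence read-out of live-cell protease activity (CellTiter-Fluor) after 1 hr with reagent. This was measured in the same wells as the caspase-3/7 luminescence, on HepG2 cells exposed to DMSO-dissolved compounds for 16 hr at 37 C.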

[17] = target: Nuclear receptor subfamily 1 group I member 2 (Homo sapiens) (UniProt O75469); assay: Human pregnane X receptor (PXR) small molecule agonists, qHTS assay (AID 1346982); note: nearly all actives have a fitted effect of over 35% in size; note: potency is the fitted concentration of half-maximal effect
Nuclear receptor subfamily 1 group I member 2 (Homo sapiens), sequence (O75469 whole entry, looked up): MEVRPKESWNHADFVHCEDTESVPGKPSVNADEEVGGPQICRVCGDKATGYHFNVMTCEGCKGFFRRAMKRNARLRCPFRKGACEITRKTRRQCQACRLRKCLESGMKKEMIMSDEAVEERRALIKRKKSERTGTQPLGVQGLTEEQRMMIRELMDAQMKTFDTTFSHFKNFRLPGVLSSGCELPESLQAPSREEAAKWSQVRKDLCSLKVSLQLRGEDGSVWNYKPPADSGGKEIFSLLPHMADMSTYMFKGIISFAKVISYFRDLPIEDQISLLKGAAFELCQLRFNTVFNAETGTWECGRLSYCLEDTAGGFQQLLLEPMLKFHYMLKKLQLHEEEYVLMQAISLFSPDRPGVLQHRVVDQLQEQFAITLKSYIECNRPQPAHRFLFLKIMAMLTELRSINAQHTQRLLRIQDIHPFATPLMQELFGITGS
How it was run: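 HepG2 PXR-Luc reporter line, 5% charcoal-stripped FBS; 5 hr pre-incubation, compound (DMSO) 24 hr at 37 C/5% CO2; ONE-Glo 30 min RT; luminescence read-out.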

[18] = target: Estrogen receptor (Homo sapiens) (UniProt P03372); assay: qHTS assay to identify small molecule agonists of the estrogen receptor alpha (ER-alpha) signaling pathway in the presence of an antagonist (AID 1259383; calls by dose curve; note: top concentration of the series differs between compounds; nearly all actives have a fitted effect of over 15% in size)
Estrogen receptor (Homo sapiens), sequence (P03372 whole entry, looked up): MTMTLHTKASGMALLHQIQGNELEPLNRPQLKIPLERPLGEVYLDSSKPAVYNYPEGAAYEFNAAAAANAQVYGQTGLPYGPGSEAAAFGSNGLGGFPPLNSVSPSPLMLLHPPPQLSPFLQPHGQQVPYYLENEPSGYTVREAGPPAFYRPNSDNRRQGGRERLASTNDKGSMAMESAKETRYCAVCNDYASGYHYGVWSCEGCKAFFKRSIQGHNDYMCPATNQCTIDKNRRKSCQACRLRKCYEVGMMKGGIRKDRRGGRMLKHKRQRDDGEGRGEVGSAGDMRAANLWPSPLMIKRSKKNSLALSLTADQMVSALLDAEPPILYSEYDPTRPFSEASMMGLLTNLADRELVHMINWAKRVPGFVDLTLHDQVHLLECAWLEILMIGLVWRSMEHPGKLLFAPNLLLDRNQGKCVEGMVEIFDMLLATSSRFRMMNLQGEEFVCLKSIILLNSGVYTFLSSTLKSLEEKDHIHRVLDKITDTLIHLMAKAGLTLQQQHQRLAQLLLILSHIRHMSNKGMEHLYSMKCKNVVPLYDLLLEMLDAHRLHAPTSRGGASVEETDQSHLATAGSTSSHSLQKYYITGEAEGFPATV
How it was run: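 Luciferase luminescence (ONE-Glo, 30min at room temperature) measured in VM7Luc4E2 cells after 22hr compound exposure at 15 concentrations, with 10.0nM ICI-182,780 final present; cells express endogenous ER-alpha and carry four EREs upstream of luciferase.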

[19] = qHTS assay to identify small molecule antagonists of the TGF-beta/Smad signaling pathway - cell viability counter screen (AID 1346824); note: nearly all actives have a fitted effect of over 50% in size
How it was run: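 Cytotoxicity counter-screen run in the same wells as the beta-lactamase Smad reporter read: CellTiter-Glo luminescence after 30 min at room temperature. HEK 293T SBE-bla cells had 5 hr compound exposure at 37 C with TGF-beta1 (0.25 ng/mL stock).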

[20] = target: Nuclear receptor subfamily 1 group I member 2 (Rattus norvegicus) (UniProt Q9R1A7); assay: Rat pregnane X receptor (rPXR) activation by small molecules, qHTS assay (AID 1346983); conditions: rPXR luciferase reporter cells, One-Glo luminescence, 24 h; max activation: hits give high values; note: nearly all actives have a fitted effect of over 20% in size
Nuclear receptor subfamily 1 group I member 2 (Rattus norvegicus), sequence (Q9R1A7 whole entry, looked up): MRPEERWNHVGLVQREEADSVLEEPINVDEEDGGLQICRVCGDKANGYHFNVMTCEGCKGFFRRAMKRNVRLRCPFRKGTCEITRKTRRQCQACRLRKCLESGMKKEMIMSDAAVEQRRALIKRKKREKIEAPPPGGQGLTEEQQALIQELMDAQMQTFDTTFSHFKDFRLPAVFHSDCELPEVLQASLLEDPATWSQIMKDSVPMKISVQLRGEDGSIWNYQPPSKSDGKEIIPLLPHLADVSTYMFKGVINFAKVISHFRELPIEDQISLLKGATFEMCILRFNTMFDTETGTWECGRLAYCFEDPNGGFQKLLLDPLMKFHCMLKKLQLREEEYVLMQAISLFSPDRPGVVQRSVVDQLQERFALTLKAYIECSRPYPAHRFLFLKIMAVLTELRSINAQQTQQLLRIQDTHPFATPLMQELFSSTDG
How it was run: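 Luminescent readout (One-Glo luciferase, 30 min room temperature) followed 24 hr compound treatment at 37 C of rPXR cells plated 2,000 per well and preincubated 5hr; qHTS format with compounds delivered in DMSO.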

Row | SMILES | outcome [1] | outcome [2] | outcome [3] | Potency [4] | Potency [5] | outcome [6] | Potency [7] | outcome [8] | outcome [9] | outcome [10] | Potency [11] | outcome [12] | outcome [13] | Potency [14] | outcome [15] | outcome [16] | Potency [17] | Potency [18] | outcome [19] | max activation [20] [%]
1 | Cc1cc(N)no1 | inactive | inactive | inactive | inactive | inactive | inactive | inactive | inactive | inactive | inactive | inactive | inactive | inactive | inactive | inactive | inactive | inactive | – | – | –
2 | CCCCCCCCCCCBr | – | – | inactive | – | inactive | inactive | inactive | inactive | inactive | inactive | inactive | inactive | inactive | – | inactive | inactive | inactive | inactive | inactive | –
3 | COc1cc2nc(N3CCN(C(=O)C4CCCO4)CC3)nc(N)c2cc1OC (configuration not stated) | – | – | inactive | – | – | – | inactive | inactive | inactive | inactive | inactive | inactive | inactive | inactive | – | inactive | – | inactive | – | 0.468
4 | O=S(=O)(O)CC(O)CCl (configuration not stated) | – | – | inactive | – | inactive | inactive | inactive | inactive | inactive | inactive | inactive | inactive | inactive | inactive | inactive | inactive | inactive | inactive | inactive | –
5 | C=C(C)C(=O)OCCCC | inactive | inactive | inactive | inactive | inactive | – | inactive | inactive | inactive | inactive | inactive | inactive | inactive | inactive | inactive | inactive | inactive | – | inactive | –
6 | CCCCCCCCOCCC#N | inactive | inactive | inactive | inactive | inactive | – | inactive | inactive | inactive | inactive | inactive | inactive | inactive | inactive | inactive | inactive | inactive | – | inactive | –
7 | NC(=O)CC[C@@H](N)C(=O)O | inactive | inactive | inactive | inactive | inactive | inactive | inactive | inactive | inactive | inactive | inactive | inactive | inactive | inactive | inactive | inactive | – | – | inactive | 0.0386
8 | CC(C)(C)c1ccc(N)cc1 | – | – | inactive | – | – | inactive | inactive | – | inactive | inactive | inactive | inactive | inactive | inactive | inactive | inactive | 68.6 µM (active) | inactive | inactive | –
9 | CCCCOCCCC | inactive | inactive | inactive | inactive | inactive | inactive | inactive | inactive | inactive | inactive | – | inactive | inactive | inactive | – | inactive | inactive | – | inactive | –
10 | CCCOc1ccc(C(=O)OCCN(CC)CC)cc1N | inactive | inactive | inactive | inactive | inactive | inactive | – | – | inactive | inactive | inactive | inactive | inactive | inactive | inactive | inactive | inactive | – | – | –
11 | O=C1CC2(CCCC2)CC(=O)N1CCNCC1COc2ccccc2O1 (configuration not stated) | inactive | inactive | inactive | inactive | inactive | inactive | – | inactive | inactive | inactive | – | inactive | inactive | inactive | inactive | inactive | 13.3 µM (active) | – | inactive | –
12 | CCCCCCC(=O)c1ccccc1 | inactive | inactive | inactive | inactive | inactive | inactive | inactive | inactive | inactive | inactive | inactive | inactive | inactive | inactive | – | inactive | inactive | – | inactive | –
13 | CCCCC(CC)CCC(CC(C)C)OS(=O)(=O)O (configuration not stated) | inactive | inactive | inactive | inactive | inactive | inactive | inactive | inactive | inactive | – | – | inactive | inactive | – | inactive | inactive | inactive | – | inactive | -2.27
14 | C/C=C(\C)C(=O)OC/C=C(\C)CCC=C(C)C | inactive | inactive | inactive | inactive | inactive | inactive | inactive | inactive | inactive | – | – | inactive | inactive | inactive | inactive | inactive | inactive | – | inactive | –
15 | Nc1nc(Cl)cc(Cl)n1 | – | – | inactive | – | inactive | inactive | – | inactive | – | inactive | – | inactive | inactive | – | inactive | inactive | inactive | inactive | inactive | –
16 | COc1cc(C(=O)NC2CCCNC2)cc(OC)c1OC (configuration not stated) | inactive | inactive | inactive | – | – | inactive | – | inactive | inactive | – | – | inactive | inactive | inactive | inactive | inactive | inactive | – | inactive | –
17 | COCc1nnc(-c2ccc[n+]([O-])c2)n1-c1c(Cl)c(Cl)cc2[nH]c(=O)c(=O)[nH]c12 | inactive | inactive | inactive | inactive | – | inactive | inactive | inactive | inactive | – | – | inactive | inactive | inactive | inactive | inactive | inactive | – | inactive | –
